Measurements published in PubChem BioAssay AID1159580 (chemical genetic matrix, 2015).
The whole screen tested about 5,500 compounds, of which about 2,000 (36%) were called active. Roughly 18% stayed inconclusive and do not appear here. Cut-off read from the data, not from the text of the source: active = normalized growth mostly below about 0.91 (no sharp cut-off); inconclusive = no clear call, values can overlap the other calls; inactive = mostly above about 0.92. The list shows a part of the results.

Test: chemical genetic growth profiling, strain panel (AID 1159580);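 note: tested at 20 µM; growth read once vehicle control cultures reached saturation at 30 °C; 1 = growth at the plate median or of vehicle wells; lower values mean less growth of the strain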
Conditions: growth OD

Measured: normalized growth

Cc1onc(-c2ccccc2)c1C(=O)NC1C(=O)N2[C@@H]1SC(C)(C)[C@@H]2C(=O)O (some centres not stated)
inactive: S. cerevisiae deletion strains, locus YJR075W, strain HOC1, hits give low values 1.02 | S. cerevisiae deletion strains, locus YKL009W, strain mrt4, hits give low values 1.01 | S. cerevisiae deletion strains, locus YKL068W, hits give low values 1.01 | S. cerevisiae deletion strains, locus YKL085W, strain MDH1 (second series), hits give low values 1.01 | S. cerevisiae deletion strains, locus YKL085W, strain MDH1, hits give low values 1.01 | S. cerevisiae deletion strains, locus YKL160W, strain elf1, hits give low values 1.06 | S. cerevisiae deletion strains, locus YKL190W, strain CNB1, hits give low values 1.01 | S. cerevisiae deletion strains, locus YKR001C, strain vps1, hits give low values 1.01 | S. cerevisiae deletion strains, locus YKR026C, strain gcn3, hits give low values 1.02 | S. cerevisiae deletion strains, locus YKR091W, strain srl3, hits give low values 1.01 | S. cerevisiae deletion strains, locus YLL001W, strain dnm1, hits give low values 1.02 | S. cerevisiae deletion strains, locus YLL026W, hits give low values 1.01 | S. cerevisiae deletion strains, locus YLL041C, strain sdh2, hits give low values 1.01 | S. cerevisiae deletion strains, locus YLR027C, strain aat2, hits give low values 1.01 | S. cerevisiae deletion strains, locus YLR039C, strain RIC1, hits give low values 1.01 | S. cerevisiae deletion strains, locus YLR058C, strain SHM2, hits give low values 1.01 | S. cerevisiae deletion strains, locus YLR102C, strain apc9, hits give low values 1 | S. cerevisiae deletion strains, locus YLR113W, strain HOG1, hits give low values 0.975 | S. cerevisiae deletion strains, locus YLR221C, strain rsa3, hits give low values 1.03 | S. cerevisiae deletion strains, locus YLR258W, strain gsy2, hits give low values 1.02 | S. cerevisiae deletion strains, locus YLR262C, strain YPT6 (second series), hits give low values 1.05 | S. cerevisiae deletion strains, locus YLR262C, strain YPT6, hits give low values 1.04 | S. cerevisiae deletion strains, locus YLR268W, strain sec22, hits give low values 1.05 | S. cerevisiae deletion strains, locus YLR320W, strain mms22, hits give low values 1.04 | S. cerevisiae deletion strains, locus YLR330W, strain CHS5, hits give low values 1.01 | S. cerevisiae deletion strains, locus YLR342W, strain FKS1 (second series), hits give low values 1.01 | S. cerevisiae deletion strains, locus YLR342W, strain FKS1, hits give low values 1.02 | S. cerevisiae deletion strains, locus YLR357W, strain rsc2, hits give low values 1.09 | S. cerevisiae deletion strains, locus YLR370C, strain arc18, hits give low values 1.02 | S. cerevisiae deletion strains, locus YLR371W, strain rom2, hits give low values 1.01 | S. cerevisiae deletion strains, locus YLR384C, strain iki3, hits give low values 1.03 | S. cerevisiae deletion strains, locus YLR418C, strain cdc73, hits give low values 0.998 | S. cerevisiae deletion strains, locus YML016C, strain PPZ1, hits give low values 1.01 | S. cerevisiae deletion strains, locus YML032C, strain rad52, hits give low values 1.03 | S. cerevisiae deletion strains, locus YML120C, strain ndi1, hits give low values 1.02 | S. cerevisiae deletion strains, locus YML124C, strain tub3, hits give low values 1.01 | S. cerevisiae deletion strains, locus YMR058W, strain fet3, hits give low values 1.01 | S. cerevisiae deletion strains, locus YMR078C, strain ctf18, hits give low values 1.01 | S. cerevisiae deletion strains, locus YMR125W, strain sto1, hits give low values 1.02 | S. cerevisiae deletion strains, locus YMR129W, hits give low values 1.01 | S. cerevisiae deletion strains, locus YMR205C, strain PFK2, hits give low values 1.05 | S. cerevisiae deletion strains, locus YMR223W, strain ubp8, hits give low values 0.975 | S. cerevisiae deletion strains, locus YMR231W, strain pep5, hits give low values 1.02 | S. cerevisiae deletion strains, locus YMR263W, strain SAP30, hits give low values 1.01 | S. cerevisiae deletion strains, locus YMR307W, strain GAS1, hits give low values 0.981 | S. cerevisiae deletion strains, locus YNL067W, strain RPL9B, hits give low values 1.02 | S. cerevisiae deletion strains, locus YNL071W, strain lat1, hits give low values 1.01 | S. cerevisiae deletion strains, locus YNL128W, strain TEP1, hits give low values 1 | S. cerevisiae deletion strains, locus YNL153C, strain GIM3, hits give low values 1.01 | S. cerevisiae deletion strains, locus YNL183C, strain NPR1, hits give low values 0.946 | S. cerevisiae deletion strains, locus YNL209W, strain ssb2, hits give low values 1.01 | S. cerevisiae deletion strains, locus YNL233W, strain BNI4, hits give low values 1 | S. cerevisiae deletion strains, locus YNL248C, strain rpa49, hits give low values 1.01 | S. cerevisiae deletion strains, locus YNL250W, strain rad50, hits give low values 1.01 | S. cerevisiae deletion strains, locus YNL271C, strain bni1, hits give low values 1.01 | S. cerevisiae deletion strains, locus YNL298W, strain CLA4, hits give low values 1.02 | S. cerevisiae deletion strains, locus YNL307C, strain MCK1, hits give low values 1.01 | S. cerevisiae deletion strains, locus YNL322C, strain KRE1 (second series), hits give low values 1.03 | S. cerevisiae deletion strains, locus YNL322C, strain KRE1, hits give low values 1 | S. cerevisiae deletion strains, locus YNR049C, strain mso1, hits give low values 1.02 | S. cerevisiae deletion strains, locus YNR052C, strain pop2, hits give low values 1 | S. cerevisiae deletion strains, locus YOL006C, strain TOP1, hits give low values 1.02 | S. cerevisiae deletion strains, locus YOL012C, strain htz1 0.833 | S. cerevisiae deletion strains, locus YOL147C, strain pex11, hits give low values 1.01 | S. cerevisiae deletion strains, locus YOR001W, strain rrp6, hits give low values 0.971 | S. cerevisiae deletion strains, locus YOR061W, strain CKA2, hits give low values 1.01 | S. cerevisiae deletion strains, locus YOR069W, strain VPS5, hits give low values 1.01 | S. cerevisiae deletion strains, locus YOR070C, strain gyp1, hits give low values 1.02 | S. cerevisiae deletion strains, locus YOR080W, strain dia2, hits give low values 1.02 | S. cerevisiae deletion strains, locus YOR083W, strain WHI5, hits give low values 1.04 | S. cerevisiae deletion strains, locus YOR106W, strain vam3, hits give low values 1.03 | S. cerevisiae deletion strains, locus YOR136W, strain idh2, hits give low values 0.992 | S. cerevisiae deletion strains, locus YOR144C, strain elg1, hits give low values 1.01 | S. cerevisiae deletion strains, locus YOR184W, strain ser1, hits give low values 1.01 | S. cerevisiae deletion strains, locus YOR231W, strain MKK1, hits give low values 1.01 | S. cerevisiae deletion strains, locus YOR265W, strain rbl2, hits give low values 1.01 | S. cerevisiae deletion strains, locus YOR270C, strain vph1, hits give low values 1.02 | S. cerevisiae deletion strains, locus YOR290C, strain snf2, hits give low values 1.02 | S. cerevisiae deletion strains, locus YOR316C, strain cot1, hits give low values 1.01 | S. cerevisiae deletion strains, locus YPL051W, strain arl3, hits give low values 1.01 | S. cerevisiae deletion strains, locus YPL055C, strain LGE1, hits give low values 1.05 | S. cerevisiae deletion strains, locus YPL078C, strain atp4, hits give low values 1.01 | S. cerevisiae deletion strains, locus YPL106C, strain sse1, hits give low values 1.04 | S. cerevisiae deletion strains, locus YPL240C, strain hsp82, hits give low values 1.02 | S. cerevisiae deletion strains, locus YPL241C, strain CIN2, hits give low values 1.01 | S. cerevisiae deletion strains, locus YPL256C, strain CLN2, hits give low values 0.98 | S. cerevisiae deletion strains, locus YPR119W, strain clb2, hits give low values 1 | S. cerevisiae deletion strains, locus YPR141C, strain kar3, hits give low values 1.02 | S. cerevisiae deletion strains, locus YPR163C, strain tif3, hits give low values 1.02 | S. cerevisiae deletion strains, locus YPR167C, strain met16, hits give low values 1.01 | S. cerevisiae deletion strains, strain wtn01, hits give low values 1.04 | S. cerevisiae strains, strain wild type, hits give low values 1
